Active and inactive are the calls of the source.
Experiment: JC-1 mitochondrial signal, unstimulated HepG2 cells – cell-based, JC-1 fluorescence, 24 h, 100 nL compound, profiling panel (AID 1167)
Settings: HepG2 mitochondrial potential, higher = more signal
Note: test concentration not given here.

SMILES | z-score
Cc1ccc(F)cc1S(=O)(=O)N[C@@H]1CCN(Cc2ccc(CC(C)C)cc2)C1 | -1.08
O=C1[C@H]2[C@H]3[C@H](O)[C@H](O)CC(=NOC[C@@H](O)COCc4ccco4)[C@@H]3CC[C@H]2C(=O)N1c1ccc(F)cc1F | 0.42
CCCNC(=O)[C@@H]1c2ccccc2C(=O)N(c2ccc(C)cn2)[C@H]1c1ccc(CO)cc1 | -0.833
CC[C@@H](c1ccccc1)n1c(=O)n2n(c1=O)[C@H]1[C@H](O)[C@@H]3O[C@@H]3C(=NOCC=C(C)CCC=C(C)C)[C@H]1CC2 | -2.4
CC(C)[C@@H](OCc1ccccc1)[C@H](C)C=NO[C@H](C)c1cn([C@H](CO)Cc2ccccc2)nn1 | -1.15
Cc1cc2c(c(=O)o1)[C@H](O)[C@H]1O[C@H]1C2=O | -1.31
COCCCNC(=O)[C@]1(Cc2ccccc2)N=C(c2ccc(OCCCO)cc2)O[C@@H]1c1ccccc1 | -0.175

Experiment: JC-1 mitochondrial signal, unstimulated adipocytes – cell-based, JC-1 fluorescence, 3T3-L1 adipocytes, 24 h, 100 nL compound, profiling panel (AID 1168)
Settings: JC-1 mitochondrial fluorescence, higher = more signal, called active from +8 up or from −8 down

SMILES | z-score
COCCOC(=O)N1C(=O)[C@@]2(c3cc(C#CC4(O)CCCCCC4)ccc31)[C@H](C(=O)N1CCN(c3ncccn3)CC1)[C@H]1C(=O)O[C@H](c3ccccc3)[C@H](c3ccccc3)N1[C@@H]2c1ccc(OCCO)cc1 | -0.224 (inactive)
CS(=O)(=O)CCOC(=O)C1=CC(CCCO)=CC(c2cccs2)N(Cc2cccc(OC(F)(F)F)c2)C=C1C(=O)OCCS(C)(=O)=O (stereo not drawn) | -0.268 (inactive)
N#Cc1ccc(NN2C(C(O)c3cc(C(F)(F)F)cc(C(F)(F)F)c3)C=CC3C(=O)N(c4ccccc4)C(=O)C32)cc1 (stereo not drawn) | -0.189 (inactive)
COC(=O)C1(C)C=C2C(=C(c3ccccc3)C(=O)C2C)CN1 (stereo not drawn) | -2.71 (inactive)
COC(=O)CC=C[C@H](C)[C@@H](OCc1ccccc1Br)C(C)C | 0.319 (inactive)
CC(=O)OC[C@H]1O[C@H](CCON=C[C@@H](C)[C@H](OCc2ccccc2)C(C)C)C=C[C@@H]1OC(C)=O | -0.801 (inactive)
CC(CCN1CCCCc2nc(C)c(C)cc21)=NOC(C)CN1CCCCc2nc(C)c(C)cc21 (stereo not drawn) | -1.2 (inactive)
CCN1C(=O)[C@H]2[C@H]3[C@H](O)[C@H](O)CC(=NOCc4ccccc4)[C@@H]3CC[C@H]2C1=O | 0.752 (inactive)
CC(=O)OC[C@H]1O[C@H](CCON=C(C)CCN2CCc3nc(-c4ccccc4)c(-c4ccccc4)cc3C2)C=C[C@@H]1OC(C)=O | -1.4 (inactive)
CN(C)CCCNC(=O)[C@@H]1c2ccccc2C(=O)N(Cc2cc(F)cc(C(F)(F)F)c2)[C@H]1c1ccc(CO)cc1 | -0.557 (inactive)
CC(CCC(=O)OC[C@H]1O[C@H](C#Cc2ccccc2)C=C[C@@H]1Oc1ccc(C)cc1)=NOC[C@@H](O)[C@H]1O[C@@H]2OC(C)(C)O[C@@H]2[C@H]1O | -0.649 (inactive)
CC(C)N1CC=CC23O[C@@H]4C=CCCOC(=O)C4[C@H]2C(=O)N(CCCCCCO)[C@@H]3C1=O (stereo partly drawn) | 0.294 (inactive)
O=C1[C@H]2[C@H]3[C@H](O)[C@H](O)CC(=NOC[C@@H](O)COCc4ccco4)[C@H]3CC[C@H]2C(=O)N1C1CCCCC1 | -0.236 (inactive)
CO[C@@H]1COC(=O)CCC[C@@H](C)[C@H](OC)COC(=O)CCC[C@H]1C | -0.996 (inactive)
O=C1NC(=O)C2C1C=CC(C(O)Cc1ccccc1)N2Nc1ccccn1 (stereo not drawn) | 0.272 (inactive)
CC(C)(C)OC(=O)CC[C@]1(C(=O)NCc2ccccc2)N=C(c2ccc(OCCCO)cc2)O[C@H]1c1ccccc1 | -1.1 (inactive)
CC(C)(C)OC(=O)CC[C@]1(C(N)=O)COC(c2ccc(OCCCO)cc2)=N1 | -0.0265 (inactive)
CC(C)CON=C1C[C@@H](O)[C@@H](O)[C@@H]2[C@@H]3C(=O)N(Cc4ccccc4)C(=O)[C@@H]3CC[C@@H]12 | -0.272 (inactive)

SMILES | z-score
C=CCOC(=O)[C@H]1[C@@H]2C(=O)O[C@@H](c3ccccc3)[C@@H](c3ccccc3)N2[C@@H](c2ccc(OCCOC(=O)[C@H]3C[C@H]4C(=O)N[C@@H](Cc5ccccc5)C(=O)N4[C@H]3c3ccc(O)cc3)cc2)[C@]12C(=O)Nc1ccccc12 | 0.0241 (inactive)
O=C1[C@H]2[C@H]3[C@H](O)[C@H](O)CC(=NOCc4ccccc4)[C@H]3CC[C@H]2C(=O)N1c1ccc(F)cc1F | 0.918 (inactive)
COC(=O)C1=C(C)[C@@H](O)[C@@H](C)[C@H](c2c(OC)c(OC)c(C)c(OC)c2OC)O1 | 0.657 (inactive)
COC(=O)[C@@]1(Cc2ccc(OC)cc2)[C@H]2c3cc(C(=O)N4CCCC4)n(Cc4cc(F)c(F)c(F)c4)c3C[C@H]2CN1C(=O)c1ccccc1 | -1.6 (inactive)
CC(CCC(=O)OC[C@H]1O[C@H](C#Cc2ccccc2)C=C[C@@H]1Oc1ccc(C)cc1)=NO[C@@H](C)c1cn([C@H](CO)Cc2ccccc2)nn1 | -0.346 (inactive)
CC(C)NC(=O)[C@@]1(c2ccc([N+](=O)[O-])cc2)CC(=O)N(CC23CC4CC(CC(C4)C2)C3)[C@@H]1c1ccc(CO)cc1I | 0.402 (inactive)
COC(=O)[C@H](C)NC(=O)CCC1CC(OC(=O)NCCc2ccc(F)cc2)CC2(CCCC(COC(=O)NCCc3ccc(Cl)cc3)O2)O1 (stereo partly drawn) | 0.313 (inactive)
C=C(CCCC)C(=O)CC[C@@H](OC(C)=O)c1cccc(OCCO)c1 | -0.673 (inactive)
CCOC(=O)[C@H](CC(C)C)NC(=O)CCC1CC(OC(=O)NCc2cccc3ccccc23)CC2(CCCC(COC(=O)NCCc3ccccc3OC)O2)O1 (stereo partly drawn) | -0.0276 (inactive)
CCCCCN1CC=CC23O[C@@H]4C=CCOC(=O)[C@@H]4[C@H]2C(=O)N(C(CO)C(C)C)[C@@H]3C1=O (stereo partly drawn) | 0.196 (inactive)
CCOC(=O)[C@H](CC(C)C)NC(=O)CCC1CC(OC(=O)NCc2cccc3ccccc23)CC2(CCCC(COC(=O)NCCN3CCOCC3)O2)O1 (stereo partly drawn) | -1.16 (inactive)
Cc1ccc(F)cc1S(=O)(=O)N[C@@H]1CCN(Cc2ccc(CC(C)C)cc2)C1 | -0.545 (inactive)
O=C1[C@H]2[C@H]3[C@H](O)[C@H](O)CC(=NOC[C@@H](O)COCc4ccco4)[C@@H]3CC[C@H]2C(=O)N1c1ccc(F)cc1F | -0.116 (inactive)
CCCNC(=O)[C@@H]1c2ccccc2C(=O)N(c2ccc(C)cn2)[C@H]1c1ccc(CO)cc1 | 0.123 (inactive)
CC[C@@H](c1ccccc1)n1c(=O)n2n(c1=O)[C@H]1[C@H](O)[C@@H]3O[C@@H]3C(=NOCC=C(C)CCC=C(C)C)[C@H]1CC2 | 0.151 (inactive)
CC(C)[C@@H](OCc1ccccc1)[C@H](C)C=NO[C@H](C)c1cn([C@H](CO)Cc2ccccc2)nn1 | 0.629 (inactive)
Cc1cc2c(c(=O)o1)[C@H](O)[C@H]1O[C@H]1C2=O | -0.883 (inactive)
COCCCNC(=O)[C@]1(Cc2ccccc2)N=C(c2ccc(OCCCO)cc2)O[C@@H]1c1ccccc1 | 0.492 (inactive)
